Earlier results in PubChem BioAssay AID977611.
Among all 3,900 compounds or so, about 3,900 (100%) were called active. The limit is not given here; nearly all actives have Kd up to about 4200 µM. The set was probably picked from earlier hits. The list shows a part of the results. Numbered stars: 1 amine (or outer) side, 2 acyl side, 3 side chain; on linkers, the order of the positions; unused ones are H or OH. Where a SMILES comes first, the peptide text is derived from it. Non-standard residues stand in square brackets, D forms with d. Square brackets hold non-standard residues; d marks the D form. Residues, ends and D or L forms follow the SMILES beside them. Peptide text beside a SMILES is read from it. [ ]: non-standard residue; d: D form. X1 = CNC(NC)NCCC[C@H](N[*:1])C(=O)[*:2]; Lys(Me3) = C[N+](C)(C)CCCC[C@H](N)C(=O)O; Orn(CH(NH2)2) = NC(N)NCCC[C@H](N)C(=O)O; Abu = CC[C@H](N)C(=O)O

Assay: PubChem AID 977611
Conditions: PDB protein-ligand complexes, literature Kd

In the case of `O=C(O)CCc1ccc2c(c1)OCO2`, the Kd (protein: INTEGRASE, PDB entry 4ahr) is given as 6500 µM (active) and the Kd (protein: Pantothenate synthetase (T2A, E77G mutation), PDB entry 4ef6) is given as 1200 µM (active).
For `O=C(O)c1ccc2c(c1)OCO2`, the Kd (protein: Pantothenate synthetase (T2A, E77G mutation), PDB entry 4ddk) is given as 5100 µM (active).
In the case of `O=C1NC(=[N+]2CCCC2)Cc2ccccc21`, the Kd (protein: Caspase-6, PDB entry 4n7m) is given as 3.4 µM (active).
For `O=C(Nc1ccc(OC(F)(F)F)cc1)N(Cc1cccc(-c2nccs2)c1)C1CC1`, the Kd (protein: High affinity nerve growth factor receptor TrkA, PDB entry 4pmp) is listed as 0.4 µM (active).
For `CCc1c(C(=O)NC)[nH]c(C)c1C(C)=O`, the Kd (protein: Bromodomain-containing protein 4, BRD4(1), PDB entry 4lzs) is listed as 16 µM (active).
In the case of `CCc1c(C(=O)Nc2cc(S(=O)(=O)N(CC)CC)ccc2O)[nH]c(C)c1C(C)=O`, the Kd (protein: Bromodomain-containing protein 4, BRD4(1), PDB entry 4lyw) is listed as 237 µM (active).
For `CC(C)C[C@H](NC(=O)[C@H](CCC(N)=O)NC(=O)CNC(=O)[C@H](CCC(N)=O)NC(=O)[C@@H]1CCCN1C(=O)[C@H](CC(C)C)NC(=O)[C@@H]1CCCN1C(=O)[C@H](CCC(=O)O)NC(=O)[C@@H]1CCCN1C(=O)[C@@H](N)CC(C)C)C(=O)N[C@H](C(=O)N[C@@H](C)C(=O)N[C@@H](Cc1ccc(O)cc1)C(=O)O)[C@@H](C)O`, the Kd (protein: HLA class I histocompatibility antigen(HLA-B*3501), PDB entry 1zhk) is listed as 35.2 µM (active) and the Kd (protein: HLA class I histocompatibility antigen(HLA-B*3508), PDB entry 1zhl) is listed as 9.9 µM (active).
For `CC[C@H](C)[C@H](NC(=O)[C@H](CCC(=O)O)NC(=O)[C@@H](NC(=O)[C@H](CC(=O)O)NC(=O)CNC(=O)[C@H](Cc1ccc(O[P+](O)(O)O)cc1)NC(=O)[C@H](CC(=O)O)NC(=O)[C@H](CCC(=O)O)NC(=O)[C@@H]1CCCN1C(=O)[C@H](Cc1ccc(O)cc1)NC(=O)[C@@H]1CCCN1C(=O)[C@H](CC(N)=O)NC(=O)[C@@H](N)Cc1ccc(O)cc1)[C@@H](C)CC)C(=O)NCC(=O)O` (H-YNPYPED[X1]GDIEIG-OH), the Kd (protein: insulin receptor subunit beta, PDB entry 3bu6) is given as 1.3 µM (active).
For `CC[C@H](C)[C@H](NC(=O)[C@H](C)NC(=O)[C@@H]1CCCN1C(=O)[C@@H](NC(=O)[C@@H](N)CC(=O)O)[C@@H](C)CC)C(=O)N[C@@H](Cc1ccc(O)cc1)C(=O)N[C@@H](CCCNC(N)N)C(=O)N[C@@H](Cc1ccc(O)cc1)C(=O)NCC(=O)N[C@@H](CC(C)C)C(=O)N[C@@H](CCC(=O)O)C(=O)NCC(=O)N[C@@H](CC(C)C)C(=O)N[C@@H](CC(C)C)C(=O)O` (H-DIPAIY[Orn(CH(NH2)2)]YGLEGLL-OH), the Kd (protein: CELL DIVISION PROTEIN FTSA, PUTATIVE, PDB entry 4a2a) is listed as 45 µM (active).
In the case of `CC(C)C[C@H](NC(=O)[C@@H](NC(=O)[C@H](C)NC(=O)[C@H](Cc1ccc(O)cc1)NC(=O)[C@H](C)NC(=O)[C@@H]1CCCN1C(=O)[C@@H]1CCCN1C(=O)[C@@H]1CCCN1C(=O)[C@H](C)NC(=O)[C@@H](N)[C@@H](C)O)[C@@H](C)O)C(=O)NCC(=O)O` (H-TAPPPAYATLG-OH), the Kd (protein: E3 ubiquitin-protein ligase NEDD4, PDB entry 2m3o) is listed as 5 µM (active).
For H-QAQGPPYPTYPGY-OH, the Kd (protein: ESCRT and ALIX binding region (EABR), PDB entry 3e1r) is given as 1.5 µM (active).
For H-DDDEDGYNPYTL-OH, the Kd (protein: CTD interacting domain of Protein NRD1, PDB entry 2mow) is given as 1.09 µM (active).
In the case of `CC[C@H](NC(=O)[C@@H](NC(=O)[C@H](CC(C)C)NC(=O)[C@H](CC(=O)O)NC(=O)[C@H](CCC(N)=O)NC(=O)[C@H](CCC(=O)O)NC(=O)[C@@H](NC(=O)[C@@H]1CCCN1C(=O)[C@@H]1CCCN1C(=O)[C@@H](N)CC(C)C)[C@@H](C)O)[C@@H](C)O)C(=O)N[C@@H](CC(C)C)C(=O)N[C@@H](CC(C)C)C(=O)N[C@@H](C)C(=O)N[C@@H](CCC(=O)O)C(=O)O` (H-LPPTEQDLT[Abu]LLAE-OH), the Kd (protein: nuclear coactivator 1 (NCoA-1) PAS-B domain, PDB entry 1oj5) is listed as 0.8 µM (active).
In the case of `CNC(NC)NCCC[C@H](NC(=O)[C@H](C)N)C(=O)N[C@H](C(=O)N[C@@H](CCCC[N+](C)(C)C)C(=O)N[C@@H](CCC(N)=O)C(=O)N[C@H](C(=O)N[C@@H](C)C(=O)N[C@@H](C)C(=O)N[C@@H](C)C(N)=O)[C@@H](C)O)[C@@H](C)O` (H-A[X1]T[Lys(Me3)]QTAAA-NH2), the Kd (protein: RAG2-PHD, PDB entry 2v87) is listed as 25.1 µM (active).
For `C[C@H](N)C(=O)N[C@@H](CCCN=C(N)N)C(=O)N[C@H](C(=O)N[C@@H](CCCC[N+](C)(C)C)C(=O)N[C@@H](CCC(N)=O)C(=O)N[C@H](C(=O)N[C@@H](C)C(=O)O)[C@@H](C)O)[C@@H](C)O` (H-ART[Lys(Me3)]QTA-OH), the Kd (protein: human Spindlin1, PDB entry 4mzh) is listed as 0.066 µM (active).
In the case of `C[C@H](N)C(=O)N[C@@H](CCCN=C(N)N)C(=O)N[C@H](C(=O)N[C@@H](CCCC[N+](C)(C)C)C(=O)N[C@@H](CCC(N)=O)C(=O)N[C@H](C(=O)N[C@@H](C)C(=O)N[C@@H](CCCNC(N)=[N+](C)C)C(=O)N[C@@H](CCCCN)C(=O)O)[C@@H](C)O)[C@@H](C)O`, the Kd (protein: human Spindlin1, PDB entry 4mzf) is given as 0.045 µM (active).
In the case of `C[C@H](N)C(=O)N[C@@H](CCCNC(N)N)C(=O)N[C@@H](CCCC[N+](C)(C)C)C(=O)N[C@@H](CO)C(=O)N[C@@H](C)C(=O)NCC(=O)N[C@@H](C)C(=O)N[C@@H](C)C=O` (H-A[Orn(CH(NH2)2)][Lys(Me3)]SAGAA-aldehyde), the Kd (protein: Polycomb protein EED residues 77-441, PDB entry 3iiy) is given as 16 µM (active).
In the case of `C[C@H](N)C(=O)N[C@@H](CCCNC(N)N)C(=O)N[C@H](C(=O)N[C@@H](CCCC[N+](C)(C)C)C(=O)N[C@@H](CCC(N)=O)C(=O)N[C@H](C(=O)O)[C@@H](C)O)[C@@H](C)O` (H-A[Orn(CH(NH2)2)]T[Lys(Me3)]QT-OH), the Kd (protein: bromodomain PHD finger transcription factor, PDB entry 2f6j) is listed as 2.7 µM (active).
In the case of `C[C@H](N)C(=O)N[C@@H](CCCNC(N)N)C(=O)N[C@H](C(=O)N[C@@H](CCCC[N+](C)(C)C)C(=O)N[C@@H](CCC(N)=O)C(=O)N[C@H](C(=O)N[C@@H](C)C(=O)O)[C@@H](C)O)[C@@H](C)O` (H-A[Orn(CH(NH2)2)]T[Lys(Me3)]QTA-OH), the Kd (protein: Histone-lysine N-methyltransferase MLL5, PDB entry 4l58) is given as 21 µM (active), the Kd (protein: Inhibitor of growth protein 5, PDB entry 3c6w) is given as 2.4 µM (active) and the Kd (protein: Jumonji domain-containing protein 2A, PDB entry 2gfa) is given as 10.4 µM (active).
In the case of `C[C@H](N)C(=O)N[C@@H](CCCNC(N)N)C(=O)N[C@@H](CCCC[N+](C)(C)C)C(=O)N[C@@H](CO)C(=O)N[C@@H](C)C(=O)O` (H-A[Orn(CH(NH2)2)][Lys(Me3)]SA-OH), the Kd (protein: Polycomb protein EED residues 77-441, PDB entry 3iiw) is listed as 36.4 µM (active).
